This passage reports binding signal results from paper PMC9911399, “Two distinct binding modes provide the RNA-binding protein RbFox with extraordinary sequence specificity”.

Sequences and labels used below:
T1: RBFOX1 RRM (Homo sapiens, UniProt Q9NWB1 109-208)
T1 sequence: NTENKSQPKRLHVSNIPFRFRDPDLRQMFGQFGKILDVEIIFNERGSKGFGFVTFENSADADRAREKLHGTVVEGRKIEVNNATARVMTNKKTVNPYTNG

B1: CGCAUAC (DNA:RNA)
RNA: GGGAGACCGGAAUUCAGAUUGUCCCGCAUACUUAAAUCCCGUCGUAGCCACCA
DNA 1: CAATCTGAATTCCGGTCTCCC
DNA 2: TGGTGGCTACGACGGGATT
B2: AUGCGCC (DNA:RNA)
RNA: B1 RNA with C25A, G26U, C27G, A28C, U29G, A30C
DNA 1: CAATCTGAATTCCGGTCTCCC
DNA 2: TGGTGGCTACGACGGGATT
B3: AACACCC (DNA:RNA)
RNA: B1 RNA with C25A, G26A, U29C, A30C
DNA 1: CAATCTGAATTCCGGTCTCCC
DNA 2: TGGTGGCTACGACGGGATT
B4: AAUUUUC (DNA:RNA)
RNA: B1 RNA with C25A, G26A, C27U, A28U, A30U
DNA 1: CAATCTGAATTCCGGTCTCCC
DNA 2: TGGTGGCTACGACGGGATT
B5: ACAGCCG (DNA:RNA)
RNA: GGGAGACCGGAAUUCAGAUUGUCCACAGCCGUUAAAUCCCGUCGUAGCCACCA
DNA 1: CAATCTGAATTCCGGTCTCCC
DNA 2: TGGTGGCTACGACGGGATT
B6: UGGGCCU (DNA:RNA)
RNA: B5 RNA with A25U, C26G, A27G, G31U
DNA 1: CAATCTGAATTCCGGTCTCCC
DNA 2: TGGTGGCTACGACGGGATT
B7: UGGCCGU (DNA:RNA)
RNA: B5 RNA with A25U, C26G, A27G, G28C, C30G, G31U
DNA 1: CAATCTGAATTCCGGTCTCCC
DNA 2: TGGTGGCTACGACGGGATT
B8: UGGGCCG (DNA:RNA)
RNA: B5 RNA with A25U, C26G, A27G
DNA 1: CAATCTGAATTCCGGTCTCCC
DNA 2: TGGTGGCTACGACGGGATT
B9: UGGGGCC (DNA:RNA)
RNA: B5 RNA with A25U, C26G, A27G, C29G, G31C
DNA 1: CAATCTGAATTCCGGTCTCCC
DNA 2: TGGTGGCTACGACGGGATT
B10: CUGGGCC (DNA:RNA)
RNA: B5 RNA with A25C, C26U, A27G, C29G, G31C
DNA 1: CAATCTGAATTCCGGTCTCCC
DNA 2: TGGTGGCTACGACGGGATT
B11: UGGGCCC (DNA:RNA)
RNA: B5 RNA with A25U, C26G, A27G, G31C
DNA 1: CAATCTGAATTCCGGTCTCCC
DNA 2: TGGTGGCTACGACGGGATT
B12: GACUUCU (DNA:RNA)
RNA: B1 RNA with C25G, G26A, A28U, A30C, C31U
DNA 1: CAATCTGAATTCCGGTCTCCC
DNA 2: TGGTGGCTACGACGGGATT
B13: UCCAGUC (DNA:RNA)
RNA: B1 RNA with C25U, G26C, U29G, A30U
DNA 1: CAATCTGAATTCCGGTCTCCC
DNA 2: TGGTGGCTACGACGGGATT
B14: GUCAUGU (DNA:RNA)
RNA: B1 RNA with C25G, G26U, A30G, C31U
DNA 1: CAATCTGAATTCCGGTCTCCC
DNA 2: TGGTGGCTACGACGGGATT
B15: GGCAUGU (DNA:RNA)
RNA: B1 RNA with C25G, A30G, C31U
DNA 1: CAATCTGAATTCCGGTCTCCC
DNA 2: TGGTGGCTACGACGGGATT
B16: GGCAUUG (DNA:RNA)
RNA: B1 RNA with C25G, A30U, C31G
DNA 1: CAATCTGAATTCCGGTCTCCC
DNA 2: TGGTGGCTACGACGGGATT
B17: UGGCAUG (DNA:RNA)
RNA: B5 RNA with A25U, C26G, A27G, G28C, C29A, C30U
DNA 1: CAATCTGAATTCCGGTCTCCC
DNA 2: TGGTGGCTACGACGGGATT
B18: UGGCAUA (DNA:RNA)
RNA: B1 RNA with C25U, C27G, A28C, U29A, A30U, C31A
DNA 1: CAATCTGAATTCCGGTCTCCC
DNA 2: TGGTGGCTACGACGGGATT
B19: CGGCAUG (DNA:RNA)
RNA: B1 RNA with C27G, A28C, U29A, A30U, C31G
DNA 1: CAATCTGAATTCCGGTCTCCC
DNA 2: TGGTGGCTACGACGGGATT
B20: AUGUCGU (DNA:RNA)
RNA: B5 RNA with C26U, A27G, G28U, C30G, G31U
DNA 1: CAATCTGAATTCCGGTCTCCC
DNA 2: TGGTGGCTACGACGGGATT
B21: AGGCAUG (DNA:RNA)
RNA: B5 RNA with C26G, A27G, G28C, C29A, C30U
DNA 1: CAATCTGAATTCCGGTCTCCC
DNA 2: TGGTGGCTACGACGGGATT
B22: UGGCAUC (DNA:RNA)
RNA: B1 RNA with C25U, C27G, A28C, U29A, A30U
DNA 1: CAATCTGAATTCCGGTCTCCC
DNA 2: TGGTGGCTACGACGGGATT
B23: AGGCAUA (DNA:RNA)
RNA: B5 RNA with C26G, A27G, G28C, C29A, C30U, G31A
DNA 1: CAATCTGAATTCCGGTCTCCC
DNA 2: TGGTGGCTACGACGGGATT
B24: ACCGGCA (DNA:RNA)
RNA: B5 RNA with A27C, C29G, G31A
DNA 1: CAATCTGAATTCCGGTCTCCC
DNA 2: TGGTGGCTACGACGGGATT
B25: AGGCAUC (DNA:RNA)
RNA: B1 RNA with C25A, C27G, A28C, U29A, A30U
DNA 1: CAATCTGAATTCCGGTCTCCC
DNA 2: TGGTGGCTACGACGGGATT
B26: GUGCGUA (DNA:RNA)
RNA: GGGAGACCGGAAUUCAGAUUGUCCGUGCGUAUUAAAUCCCGUCGUAGCCACCA
DNA 1: CAATCTGAATTCCGGTCTCCC
DNA 2: TGGTGGCTACGACGGGATT
B27: CGUGGAA (DNA:RNA)
RNA: B1 RNA with C27U, A28G, U29G, C31A
DNA 1: CAATCTGAATTCCGGTCTCCC
DNA 2: TGGTGGCTACGACGGGATT
B28: CCCGACG (DNA:RNA)
RNA: B5 RNA with A25C, A27C, C29A
DNA 1: CAATCTGAATTCCGGTCTCCC
DNA 2: TGGTGGCTACGACGGGATT
B29: CGAGUCG (DNA:RNA)
RNA: B5 RNA with A25C, C26G, C29U
DNA 1: CAATCTGAATTCCGGTCTCCC
DNA 2: TGGTGGCTACGACGGGATT
B30: UCGCCGA (DNA:RNA)
RNA: B26 RNA with G25U, U26C, G29C, U30G
DNA 1: CAATCTGAATTCCGGTCTCCC
DNA 2: TGGTGGCTACGACGGGATT
B31: AAGUACG (DNA:RNA)
RNA: B5 RNA with C26A, A27G, G28U, C29A
DNA 1: CAATCTGAATTCCGGTCTCCC
DNA 2: TGGTGGCTACGACGGGATT

Where a chain is given by its changes, count along the chain named. The full ranking holds about 16,000 sequences; the median of “ka relative to ugcaugu” is about 0.0091, and the highest 2% start at about 0.032. The list comes from a sample in which the highest values are over-represented; it also holds similar and randomly drawn sequences.

The target of the assay is T1, RBFOX1 RRM. Nature of the assay: EMSA; HiTS-Eq, 1 nM pool, 10 min; buffer printed only for the single-RNA assays: 10 mM Tris pH 7.5, 150 mM NaCl, 3.4 mM EDTA, 0.001% NP-40, 30 C. To be noted: tags: His6 N-terminal (pET28a); label: 5' 32P. The essentials:
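Purified RbFox RRM, wild type or mutant, was incubated for 10 min in 50 µL with 1 nM of a 5′-radiolabelled RNA pool carrying 7 randomized nucleotides, whose flanks were annealed to DNA oligonucleotides, over a series of increasing protein concentrations. Unbound RNA was resolved on 8% native PAGE, cut out, reverse-transcribed, barcoded by PCR and sequenced on an Illumina HiSeq 2500. Relative association constants were derived from changes in read counts for each RNA species versus the control reaction and normalised to the cognate motif.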
Take B1: the binding signal was 0.0068 KA relative to UGCAUGU.

Regarding B2, the binding signal was 0.0101 KA relative to UGCAUGU.

Regarding B3, the binding signal is 0.000265 KA relative to UGCAUGU.

As for B4, the binding signal is 0.00788 KA relative to UGCAUGU.

As to B5, the binding signal was 0.00101 KA relative to UGCAUGU.

As to B6, the binding signal is 0.0237 KA relative to UGCAUGU.

On to B7, for which the binding signal was 0.023 KA relative to UGCAUGU.

Take B8: the binding signal was 0.0335 KA relative to UGCAUGU.

Consider B9, for which the binding signal was 0.0345 KA relative to UGCAUGU.

As to B10, the binding signal is 0.0274 KA relative to UGCAUGU.

Turning to B11, the binding signal was 0.0266 KA relative to UGCAUGU.

Turning to B12, the binding signal is 0.0118 KA relative to UGCAUGU.

For the molecule B13, the binding signal was 0.00851 KA relative to UGCAUGU.

As for B14, the binding signal was 0.0129 KA relative to UGCAUGU.

As to B15, the binding signal is 0.426 KA relative to UGCAUGU.

On to B16, for which the binding signal is 0.0108 KA relative to UGCAUGU.

For B17, the binding signal is 0.696 KA relative to UGCAUGU.

In the case of B18, the binding signal is 0.0137 KA relative to UGCAUGU.

In the case of B19, the binding signal was 0.573 KA relative to UGCAUGU.

For B20, the binding signal is 0.0142 KA relative to UGCAUGU.

On to B21, for which the binding signal was 0.662 KA relative to UGCAUGU.

As for B22, the binding signal is 0.0211 KA relative to UGCAUGU.

As to B23, the binding signal is 0.00927 KA relative to UGCAUGU.

For B24, the binding signal was 0.00809 KA relative to UGCAUGU.

B25: the binding signal was 0.0123 KA relative to UGCAUGU.

With B26, the binding signal was 0.0121 KA relative to UGCAUGU.

Turning to B27, the binding signal is 0.0142 KA relative to UGCAUGU.

Turning to B28, the binding signal was 0.0192 KA relative to UGCAUGU.

For the molecule B29, the binding signal was 0.0112 KA relative to UGCAUGU.

As to B30, the binding signal is 0.0122 KA relative to UGCAUGU.

Consider B31, for which the binding signal was 0.0114 KA relative to UGCAUGU.
